Experimental data as given in PubChem BioAssay (EPA / NIEHS).
Values joined by “and” are separate entries in the source; they are usually repeats but may differ in a detail not shown here. Equal values may be shown once. Results filed as inconclusive are left out. Some compounds were tested as several samples or in several runs, with calls that do not always agree. Active and inactive are the calls of the source. How the source made its calls, unless noted: active means hit-call score of the fitted dose curve at least 0.9, where 1 is the maximum; inconclusive means response in the unintended direction; inactive means score below 0.9.

Tests used:
[1] = test system: rat Norepinephrine Transporter (NET), gene 83511; assay: NVS_TR_rNET: NovaScreen (NVS) Transporter Assay for rat Norepinephrine Transporter (NET) (AID 2283373)
Method in brief: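 Competitive radioligand displacement at the rat NET using forebrain membrane preparations, 1 h incubation, filter-based scintillation readout. Primary testing in duplicate at a single 25 uM concentration; confirmed actives retested across concentrations.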

[2] = target: rat Serotonin Transporter (SERT), Slc6a4 (gene 25553) (UniProt P31652); assay: NVS_TR_rSERT: NovaScreen (NVS) Transporter Assay for rat Serotonin Transporter (SERT) (AID 2283375)
Method in brief: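 Rat forebrain membranes were incubated with test chemical for 1 hour; radioligand binding to SERT was measured by filter-based scintillation counting. Primary screen ran in duplicate at 25 uM, with actives followed up in concentration series; DMSO served as negative control.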

[3] = target: Agonist Androgen Response Element (ARE), AR (gene 367) (UniProt P10275); assay: OT_AR_ARELUC_AG_1440: Odyssey Thera (OT) 24-hour CHO-K1 Luciferase Assay for Agonist Androgen Response Element (ARE) (AID 2283379)
Method in brief: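 Gain-of-signal reporter endpoint: cells (CHO-K1, hamster) are treated 24 h, luciferin/ATP reagent added, and luminescence compared with DMSO baseline.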

[4] = target: Estrogen receptor beta (Homo sapiens) (UniProt Q92731); assay: OT_ER_ERbERb_1440: Odyssey Thera (OT) 24-hour HEK293T Protein-Complementation Assay for Estrogen Receptor-beta/-beta Homodimer (AID 2283380);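 further: scored as signal increase over DMSO baseline for both agonists and antagonists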
Method in brief: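 HEK293T cells stably expressing ER beta LBD (aa 310-547) homodimer fragment-complementation reporter, dosed 24 h. Cells formaldehyde-fixed, Draq5-stained; gain in nuclear (agonist) or nuclear plus cytoplasmic (antagonist) fluorescence versus DMSO read by laser scanning cytometry.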

[5] = target: Estrogen receptor (Homo sapiens) (UniProt P03372); assay: OT_ERa_GFPERaERE_0480: Odyssey Thera (OT) 8-hour HeLa Transcription Induction Assay for Estrogen Receptor (AID 2283381; active means hit-call score of the fitted dose curve at least 0.9, where 1 is the maximum; inactive means score below 0.9)
Method in brief: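 GFP-ERE reporter, HeLa, 8 h exposure. Readout: fluorescence microscopy, high-content image analysis. Fit direction positive vs DMSO negative control.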

[6] = target: Estrogen receptor (Homo sapiens) (UniProt P03372); assay: OT_ERa_GFPERaERE_0120: Odyssey Thera (OT) 2-hour HeLa Transcription Induction Assay for Estrogen Receptor (AID 2283382)
Method in brief: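 Fluorescence microscopy read-out: inducible fluorescent protein reporter in HeLa cells, imaged 2 h post-dose. Signal increase over DMSO negative control fitted as single primary endpoint via high content image analysis.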

[7] = target: Retinoic acid receptor RXR-alpha (Homo sapiens) (UniProt P19793); assay: OT_NURR1_NURR1RXRa_0480: Odyssey Thera (OT) 8-hour HEK293T Protein Complementation Assay for Nurr1/retinoid X receptor (RXR) (AID 2283385)
Method in brief: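 Read-out: fluorescence from protein-fragment complementation between Nurr1 and RXRα in human HEK293T cells, 8 h after dosing. DMSO served as negative control; increased signal counted as activity.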

[8] = target: Retinoic acid receptor RXR-alpha (Homo sapiens) (UniProt P19793); assay: OT_NURR1_NURR1RXRa_1440: Odyssey Thera (OT) 24-hour HEK293T Protein Complementation Assay for Nurr1/retinoid X receptor (RXR) (AID 2283386)
Method in brief: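 Fluorescence PCA read-out; HEK293T; 24 h post-dose; bait/prey fused to reporter fragments; gain-of-signal fit vs DMSO negative control.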

[9] = target: Bile acid receptor (Homo sapiens) (UniProt Q96RI1); assay: OT_FXR_FXRSRC1_1440: Odyssey Thera (OT) 24-hour HEK293T Protein-Complementation Assay for Farnesoid X receptor/SRC-1 Co-activator (AID 2283384)
Method in brief: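 Fluorescence readout, 24 h post-dose, HEK293T; FXR and SRC-1 fused to complementary reporter fragments, association reconstitutes signal. Positive-direction fit vs DMSO baseline.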

[10] = target: Peroxisome proliferator-activated receptor gamma (Homo sapiens) (UniProt P37231); assay: OT_PPARg_PPARgSRC1_0480: Odyssey Thera (OT) 8-hour Protein-Complementation Assay for Peroxisome Proliferator-activated Receptor Gamma / SRC-1 Co-activator (AID 2283387)
Method in brief: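 HEK293T transiently transfected with PPARg and SRC-1 fused to Venus YFP fragments, compounds 8 h at 37C. Fixed, Draq5-stained cells imaged; nuclear/cytoplasmic 488 nm fluorescence ratio over at least 350 cells per image; gain fitted versus DMSO.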

[11] = target: Peroxisome proliferator-activated receptor gamma (Homo sapiens) (UniProt P37231); assay: OT_PPARg_PPARgSRC1_1440: Odyssey Thera (OT) 24-hour Protein-Complementation Assay for Peroxisome Proliferator-activated Receptor Gamma/ SRC-1 Co-activator (AID 2283388)
Method in brief: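 HEK293T cells transiently transfected with PPARg and SRC-1 fused via (Gly4Ser)2 linker to split Venus YFP fragments (IFP1/IFP2) were dosed 24 h; fixed, Draq5-stained, imaged at 488/635 nm; nuclear/cytoplasmic fluorescence ratio scored versus DMSO baseline, gain-of-signal.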

[12] = CEETOX_H295R_11DCORT: CeeTox H295R High-throughput Steroidogenesis Assay for 11-Deoxycortisol (11DCORT) (AID 2283432; active means hit-call score of the fitted dose curve at least 0.9, where 1 is the maximum; inactive means score below 0.9); conditions: actives raise or lower the signal
Method in brief: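 H295R cells prestimulated 48 h with 10 uM forskolin, then exposed 48 h to chemical in 0.1% DMSO. 11-Deoxycortisol in medium quantified by HPLC-MS/MS after MTBE extraction; bidirectional fit versus DMSO. MTT viability read in same wells.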

[13] = CEETOX_H295R_OHPREG: CeeTox H295R High-throughput Steroidogenesis Assay for OH-Pregnenolone (OHPREG) (AID 2283434; active means hit-call score of the fitted dose curve at least 0.9, where 1 is the maximum; inactive means score below 0.9); conditions: actives raise or lower the signal
Method in brief: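 H295R, 10 uM forskolin pre-stim 48 h; test chemical 48 h, 0.1% DMSO final. MTBE extraction, reverse-phase C18 HPLC-ESI+ MS/MS of medium. Gain/loss vs DMSO; viability by MTT in same wells.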

[14] = CEETOX_H295R_OHPROG: CeeTox H295R High-throughput Steroidogenesis Assay for OH-Progesterone (OHPROG) (AID 2283435; active means hit-call score of the fitted dose curve at least 0.9, where 1 is the maximum; inactive means score below 0.9;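 on AC50: human adrenal H295R cells primed 48 h with 10 µM forskolin; 17alpha-hydroxyprogesterone secreted into medium measured by HPLC-MS/MS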); conditions: actives raise or lower the signal
Method in brief: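 HPLC-MS/MS quantification of 17alpha-hydroxyprogesterone secreted by H295R cells after 48 h chemical exposure, following 48 h 10 uM forskolin prestimulation. Gain or loss of signal fitted relative to DMSO. Viability checked by MTT in the same wells.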

[15] = CEETOX_H295R_ANDR: CeeTox H295R High-throughput Steroidogenesis Assay for Androstenedione (ANDR) (AID 2283436; active means hit-call score of the fitted dose curve at least 0.9, where 1 is the maximum; inactive means score below 0.9;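 further: human H295R adrenal cells exposed for 48 h with androstenedione measured in medium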); conditions: actives raise or lower the signal
Method in brief: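 48 h chemical exposure, H295R cells, DMEM/F12 + ITS+ and Nu-Serum. Medium androstenedione: MTBE extraction, C18 reverse-phase HPLC, ESI+ MS/MS. Fit bidirectional vs DMSO; MTT viability in same wells.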

[16] = target: Bile acid receptor (Homo sapiens) (UniProt Q96RI1); assay: OT_FXR_FXRSRC1_0480: Odyssey Thera (OT) 8-hour HEK293T Protein-Complementation Assay for Farnesoid X receptor/SRC-1 Co-activator (AID 2283383)
Method in brief: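 Fluorescence intensity read-out, 8 h post-dose, HEK293T protein-fragment complementation; FXR bait and SRC-1 prey each linked to reporter fragments. Activity scored as signal increase over DMSO negative control.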

[17] = target: mouse Estrogen Receptor alpha (Era), Esr1 (gene 13982) (UniProt P19785); assay: NVS_NR_mERa: NovaScreen (NVS) Nuclear Receptor Binding Assay for mouse Estrogen Receptor alpha (Era) (AID 2283378);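 further: hit means loss of bound radioligand signal relative to DMSO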
Method in brief: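 Cell-free radioligand binding with extracted mouse Era protein; competitive displacement of radiolabelled ligand, read by filter-based scintillation counting 18 hours after dosing. Loss of signal versus DMSO baseline taken as binding; single screening concentration 25 uM, actives followed in concentration series.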

Sequence of Estrogen receptor beta (Homo sapiens) (Q92731 whole entry, looked up, the tested form may be a part): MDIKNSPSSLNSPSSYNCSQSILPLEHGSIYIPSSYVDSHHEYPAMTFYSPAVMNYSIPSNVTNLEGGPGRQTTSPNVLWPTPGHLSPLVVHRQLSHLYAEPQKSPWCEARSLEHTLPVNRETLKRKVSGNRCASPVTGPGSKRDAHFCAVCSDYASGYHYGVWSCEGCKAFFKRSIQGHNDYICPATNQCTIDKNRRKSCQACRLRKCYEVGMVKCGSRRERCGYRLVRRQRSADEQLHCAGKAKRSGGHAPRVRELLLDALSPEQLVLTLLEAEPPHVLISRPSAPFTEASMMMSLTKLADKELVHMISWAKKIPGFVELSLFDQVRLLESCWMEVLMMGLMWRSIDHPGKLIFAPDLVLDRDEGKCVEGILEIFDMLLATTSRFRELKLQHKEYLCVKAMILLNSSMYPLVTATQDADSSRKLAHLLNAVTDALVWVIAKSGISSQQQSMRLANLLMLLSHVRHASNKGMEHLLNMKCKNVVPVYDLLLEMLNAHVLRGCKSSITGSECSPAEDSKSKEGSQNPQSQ
Sequence of Bile acid receptor (Homo sapiens) (Q96RI1 whole entry, looked up, the tested form may be a part): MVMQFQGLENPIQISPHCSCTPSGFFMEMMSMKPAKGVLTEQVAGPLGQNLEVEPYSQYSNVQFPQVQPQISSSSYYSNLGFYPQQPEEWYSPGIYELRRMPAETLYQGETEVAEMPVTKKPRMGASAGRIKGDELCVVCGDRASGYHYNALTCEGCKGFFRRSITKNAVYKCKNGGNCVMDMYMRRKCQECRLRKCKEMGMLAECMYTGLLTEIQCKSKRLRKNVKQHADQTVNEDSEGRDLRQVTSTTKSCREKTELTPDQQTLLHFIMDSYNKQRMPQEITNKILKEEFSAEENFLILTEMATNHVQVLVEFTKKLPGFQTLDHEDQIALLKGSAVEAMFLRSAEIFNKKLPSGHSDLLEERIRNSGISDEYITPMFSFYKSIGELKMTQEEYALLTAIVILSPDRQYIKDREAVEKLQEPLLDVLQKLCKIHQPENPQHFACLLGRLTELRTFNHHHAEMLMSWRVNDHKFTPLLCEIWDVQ
Sequence of Retinoic acid receptor RXR-alpha (Homo sapiens) (P19793 whole entry, looked up, the tested form may be a part): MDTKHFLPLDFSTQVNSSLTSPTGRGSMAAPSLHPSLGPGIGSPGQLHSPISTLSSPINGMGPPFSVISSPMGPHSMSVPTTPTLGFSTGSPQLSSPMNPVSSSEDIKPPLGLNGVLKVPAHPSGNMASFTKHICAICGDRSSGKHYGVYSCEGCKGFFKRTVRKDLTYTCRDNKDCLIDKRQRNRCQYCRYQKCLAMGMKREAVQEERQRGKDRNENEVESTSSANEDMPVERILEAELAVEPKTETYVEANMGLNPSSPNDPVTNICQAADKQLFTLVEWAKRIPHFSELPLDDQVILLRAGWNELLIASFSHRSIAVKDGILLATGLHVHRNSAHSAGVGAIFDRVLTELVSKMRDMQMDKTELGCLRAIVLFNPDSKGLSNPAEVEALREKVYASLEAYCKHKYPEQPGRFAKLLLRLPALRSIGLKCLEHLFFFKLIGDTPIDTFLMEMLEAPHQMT
Sequence of Peroxisome proliferator-activated receptor gamma (Homo sapiens) (P37231 whole entry, looked up, the tested form may be a part): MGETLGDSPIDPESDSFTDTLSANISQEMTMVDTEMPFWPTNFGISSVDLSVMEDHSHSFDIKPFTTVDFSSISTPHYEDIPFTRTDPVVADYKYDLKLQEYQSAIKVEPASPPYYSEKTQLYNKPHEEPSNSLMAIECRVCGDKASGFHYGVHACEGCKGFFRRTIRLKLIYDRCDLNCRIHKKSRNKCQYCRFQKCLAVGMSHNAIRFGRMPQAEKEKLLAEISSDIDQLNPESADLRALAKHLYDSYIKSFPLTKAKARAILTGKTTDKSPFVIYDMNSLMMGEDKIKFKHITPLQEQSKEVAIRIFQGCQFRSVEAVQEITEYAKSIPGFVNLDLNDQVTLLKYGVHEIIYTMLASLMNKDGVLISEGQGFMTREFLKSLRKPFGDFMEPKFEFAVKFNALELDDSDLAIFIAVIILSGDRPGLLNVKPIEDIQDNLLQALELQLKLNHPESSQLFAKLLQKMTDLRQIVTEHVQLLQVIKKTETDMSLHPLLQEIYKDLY
Sequence of Estrogen receptor (Homo sapiens) (P03372 whole entry, looked up): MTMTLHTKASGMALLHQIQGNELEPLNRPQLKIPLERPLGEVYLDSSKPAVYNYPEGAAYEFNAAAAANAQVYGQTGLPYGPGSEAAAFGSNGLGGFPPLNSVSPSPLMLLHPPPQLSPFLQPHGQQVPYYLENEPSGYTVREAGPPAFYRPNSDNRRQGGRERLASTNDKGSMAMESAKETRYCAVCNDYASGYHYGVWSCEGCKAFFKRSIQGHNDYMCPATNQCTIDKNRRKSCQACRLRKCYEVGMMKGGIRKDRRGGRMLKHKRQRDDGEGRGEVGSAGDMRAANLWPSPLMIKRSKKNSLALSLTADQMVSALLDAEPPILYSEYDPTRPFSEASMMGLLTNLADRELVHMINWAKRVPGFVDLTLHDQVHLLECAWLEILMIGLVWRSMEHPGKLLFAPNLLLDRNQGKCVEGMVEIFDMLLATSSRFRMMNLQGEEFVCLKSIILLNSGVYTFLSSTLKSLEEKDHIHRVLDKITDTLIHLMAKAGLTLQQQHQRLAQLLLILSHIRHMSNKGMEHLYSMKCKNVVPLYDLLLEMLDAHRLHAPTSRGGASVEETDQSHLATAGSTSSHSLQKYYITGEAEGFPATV
Sequence of Agonist Androgen Response Element (ARE), AR (gene 367) (P10275 whole entry, looked up): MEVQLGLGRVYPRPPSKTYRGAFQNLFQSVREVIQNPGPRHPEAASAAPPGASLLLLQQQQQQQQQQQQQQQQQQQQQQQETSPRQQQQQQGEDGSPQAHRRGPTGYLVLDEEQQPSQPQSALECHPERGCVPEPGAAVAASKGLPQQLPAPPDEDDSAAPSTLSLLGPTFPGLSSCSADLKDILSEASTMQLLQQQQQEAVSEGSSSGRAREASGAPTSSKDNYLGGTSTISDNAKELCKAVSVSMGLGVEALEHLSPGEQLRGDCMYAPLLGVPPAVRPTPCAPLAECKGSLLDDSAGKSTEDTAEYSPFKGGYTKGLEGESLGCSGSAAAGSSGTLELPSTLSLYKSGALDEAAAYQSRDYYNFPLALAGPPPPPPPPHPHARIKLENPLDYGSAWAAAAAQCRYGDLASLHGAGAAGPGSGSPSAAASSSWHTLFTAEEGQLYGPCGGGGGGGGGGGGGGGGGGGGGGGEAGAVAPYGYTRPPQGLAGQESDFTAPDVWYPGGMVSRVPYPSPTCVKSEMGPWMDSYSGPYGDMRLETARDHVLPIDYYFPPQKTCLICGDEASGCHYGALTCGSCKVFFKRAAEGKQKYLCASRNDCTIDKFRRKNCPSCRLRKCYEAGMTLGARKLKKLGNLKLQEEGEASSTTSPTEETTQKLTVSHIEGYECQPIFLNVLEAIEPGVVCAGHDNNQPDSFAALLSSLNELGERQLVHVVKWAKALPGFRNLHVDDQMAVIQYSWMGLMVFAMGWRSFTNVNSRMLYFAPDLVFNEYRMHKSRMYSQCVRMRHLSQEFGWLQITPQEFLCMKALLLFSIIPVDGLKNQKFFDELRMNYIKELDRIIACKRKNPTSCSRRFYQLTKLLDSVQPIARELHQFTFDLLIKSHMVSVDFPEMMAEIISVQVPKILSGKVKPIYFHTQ
Sequence of mouse Estrogen Receptor alpha (Era), Esr1 (gene 13982) (P19785 whole entry, looked up): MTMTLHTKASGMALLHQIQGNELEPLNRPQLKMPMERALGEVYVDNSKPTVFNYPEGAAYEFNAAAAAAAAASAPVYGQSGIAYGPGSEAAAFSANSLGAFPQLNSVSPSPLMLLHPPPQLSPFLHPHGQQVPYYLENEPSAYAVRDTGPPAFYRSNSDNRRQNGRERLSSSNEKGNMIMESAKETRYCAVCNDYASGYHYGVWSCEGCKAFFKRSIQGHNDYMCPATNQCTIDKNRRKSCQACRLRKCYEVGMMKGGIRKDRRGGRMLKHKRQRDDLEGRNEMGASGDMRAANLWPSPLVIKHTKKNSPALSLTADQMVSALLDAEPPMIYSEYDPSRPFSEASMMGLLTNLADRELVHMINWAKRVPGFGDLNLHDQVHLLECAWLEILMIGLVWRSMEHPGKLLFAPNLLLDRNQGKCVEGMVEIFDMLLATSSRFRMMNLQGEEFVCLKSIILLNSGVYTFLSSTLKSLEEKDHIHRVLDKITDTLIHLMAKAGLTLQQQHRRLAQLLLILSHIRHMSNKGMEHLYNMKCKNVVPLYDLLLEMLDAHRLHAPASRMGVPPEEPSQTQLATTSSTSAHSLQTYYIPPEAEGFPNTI
Sequence of rat Serotonin Transporter (SERT), Slc6a4 (gene 25553) (P31652 whole entry, looked up): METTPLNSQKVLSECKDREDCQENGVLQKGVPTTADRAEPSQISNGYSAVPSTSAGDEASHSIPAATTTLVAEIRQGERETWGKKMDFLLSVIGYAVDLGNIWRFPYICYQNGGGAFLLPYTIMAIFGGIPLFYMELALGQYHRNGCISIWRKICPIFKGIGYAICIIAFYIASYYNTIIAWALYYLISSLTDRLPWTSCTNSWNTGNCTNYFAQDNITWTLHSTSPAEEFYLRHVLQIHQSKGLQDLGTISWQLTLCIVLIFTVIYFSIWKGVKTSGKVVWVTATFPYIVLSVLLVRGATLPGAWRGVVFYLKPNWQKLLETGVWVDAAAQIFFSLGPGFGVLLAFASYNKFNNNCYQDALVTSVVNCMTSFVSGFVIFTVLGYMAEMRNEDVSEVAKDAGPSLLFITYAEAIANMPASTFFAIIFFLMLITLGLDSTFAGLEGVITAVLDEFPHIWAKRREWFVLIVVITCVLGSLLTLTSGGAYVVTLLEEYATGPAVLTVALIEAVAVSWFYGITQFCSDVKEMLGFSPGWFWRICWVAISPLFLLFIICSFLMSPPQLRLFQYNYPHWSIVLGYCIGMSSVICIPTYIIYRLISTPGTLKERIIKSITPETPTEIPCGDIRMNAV

CN(C)CCOC(c1ccccc1)c1ccccc1
AC50 [1]: 2.98 µM (active)
AC50 [2]: 12.6 µM (active)
outcome [3]: inactive
outcome [4]: inactive
outcome [5]: inactive
outcome [6]: inactive
outcome [7]: inactive
AC50 [8]: 6.73 µM (active)
outcome [8]: inactive

OCC(CO)(CBr)CBr
outcome [9]: inactive
outcome [7]: inactive
outcome [10]: inactive
outcome [11]: inactive

NS(=O)(=O)O
outcome [4]: inactive
outcome [7]: inactive
outcome [8]: inactive
outcome [10]: inactive
outcome [11]: inactive

NCCN
outcome [5]: inactive
outcome [6]: inactive
outcome [8]: inactive
outcome [10]: inactive
outcome [11]: inactive

O=C(NCc1ncc(C(F)(F)F)cc1Cl)c1c(Cl)cccc1Cl
outcome [12]: inactive
outcome [13]: inactive
AC50 [14]: 7.42 µM (active)
outcome [15]: inactive

CCCCc1oc2ccccc2c1C(=O)c1cc(I)c(OCCN(CC)CC)c(I)c1
outcome [4]: inactive
outcome [5]: inactive
outcome [6]: inactive
AC50 [16]: 9.16 µM (active)
AC50 [9]: 8.87 µM (active)
AC50 [7]: 8.75 µM (active)
outcome [7]: inactive
AC50 [8]: 8.94 µM (active) and 8.82 µM (active)
outcome [10]: inactive
outcome [11]: inactive

c1cnc2c(c1)ccc1cccnc12
outcome [4]: inactive
outcome [7]: inactive
AC50 [8]: 0.727 µM (active)
outcome [10]: inactive
outcome [11]: inactive

COc1cc([N+](=O)[O-])ccc1N
outcome [3]: inactive
AC50 [4]: 28.4 µM (active)
outcome [5]: inactive
outcome [6]: inactive
outcome [16]: inactive
AC50 [9]: 28 µM (active)
outcome [7]: inactive
outcome [8]: inactive
outcome [11]: inactive
outcome [12]: inactive
outcome [13]: inactive
AC50 [14]: 15.1 µM (active)
outcome [15]: inactive

NCc1cccc(CN)c1
AC50 [17]: 6.34 µM (active)
outcome [4]: inactive
outcome [5]: inactive
outcome [6]: inactive
outcome [9]: inactive
outcome [8]: inactive
outcome [10]: inactive
outcome [11]: inactive

Cc1ccc(S(=O)(=O)O)cc1
outcome [4]: inactive
outcome [8]: inactive

CCCCC(CC)C(=O)O (centres undefined)
outcome [8]: inactive
outcome [10]: inactive
outcome [11]: inactive

COc1cccc(O)c1
outcome [12]: inactive
outcome [13]: inactive
outcome [14]: inactive

CC(C)CCOCCC(C)C
outcome [12]: inactive
outcome [13]: inactive
outcome [14]: inactive
outcome [15]: inactive

CCCCC=O
outcome [9]: inactive
outcome [7]: inactive
outcome [8]: inactive

CCCCCCc1ccc(N)cc1
AC50 [17]: 0.138 µM (active)
outcome [3]: inactive
outcome [4]: inactive
outcome [5]: inactive
outcome [6]: inactive
AC50 [16]: 17 µM (active)
AC50 [9]: 6.61 µM (active)
outcome [7]: inactive
outcome [8]: inactive
outcome [10]: inactive
outcome [11]: inactive
